High-throughput results deposited in PubChem BioAssay by several laboratories.
tim10-1 inh – tim10-1 yeast growth inhibition. S. cerevisiae tim10-1 ts strain growth, BacTiter-Glo, 24 h. inhibition, % at 20 µM. 330,000 tested, 2.2% active;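 active = inhibition of at least 40%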;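 note: mutant grown at 25 °C; 0% = DMSO wells with yeast and 100% = wells holding no yeast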
NLRP3 yeast inh – blocks the NALP3 inflammasome reconstituted in yeast; AID 2825; 330,000 tested, 0.39% active; Yeast reconstituted NLRP3/ASC/caspase-1, beta-gal luminescence, 24 h; inhibition, % at 10 µM;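 active = inhibition of 50% or more; inactive = inhibition below 50%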;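 note: plate controls were induced DMSO wells for no effect and uninduced yeast grown without galactose for full effect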
TIM10 inh – TIM10 yeast growth inhibition | S. cerevisiae TIM10 strain growth, BacTiter-Glo luminescence, 24 h | inhibition, % at 10 µM | 330,000 tested, 1.4% active;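 active = inhibition of 40% or more at the single tested concentration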;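 note: wild-type TIM10 isogenic control strain grown at permissive 25 °C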
NALP1 yeast inh – blocks the NALP1 inflammasome reconstituted in yeast. S. cerevisiae NALP1/ASC/caspase-1 growth, X-gal OD620, 72 h. inhibition, % at 10 µM. 280,000 tested, 0.61% active; in the data active = inhibition mostly above about 24%, no sharp cut-off; inactive = mostly below about 32%
PfHsp90 yeast 2 – growth inhibition of yeast expressing Plasmodium Hsp90. inhibition, % at 9.4 µM. S. cerevisiae expressing PfHsp90, BacTiter-Glo ATP, 48 h; yeast lacking PDR1 and PDR3 efflux regulators. 310,000 tested, 0.32% active;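 active = every replicate shows inhibition above about 80%, whatever the replicate mean, limit read from the data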;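 note: 0% = DMSO neutral controls and 100% = 20 µM radicicol positive controls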
tim23-1 inh – tim23-1 yeast growth inhibition; S. cerevisiae tim23-1 growth, BacTiter-Glo luminescence, 24 h; inhibition, % at 20 µM; 330,000 tested, 1.3% active; AID 463212;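 active = growth inhibition of the mutant yeast at or above 50%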;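 note: temperature-sensitive mutant grown at 25 °C; plate controls were DMSO-treated mutant yeast for no effect and medium wells lacking yeast for full effect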
tim10-1 confirm – tim10-1 yeast growth inhibition, confirmed. shares compounds with tim10-1 inh. S. cerevisiae tim10-1 ts strain growth, BacTiter-Glo, 24 h. inhibition, % at 20 µM. 7,400 tested, 56% active. AID 463213;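 active = inhibition of yeast growth at or above a set limit in either of two repeat tests at 20 µM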;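 note: tim10-1 mutant grown at permissive 25 °C to find synthetic lethal compounds; 0% = DMSO yeast wells and 100% = medium wells without yeast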
TIM10 conf – TIM10 yeast growth inhibition, confirmed; shares compounds with TIM10 inh; inhibition, % at 10 µM; 4,600 tested, 63% active; S. cerevisiae tim10 strain growth, BacTiter-Glo luminescence, 24 h; AID 463215;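 active = inhibition of yeast growth at or above a set limit in either of two replicates at 10 µM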;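 note: this counterscreen used the strain with wild-type TIM10; 0% = yeast with DMSO and 100% = medium wells lacking yeast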
tim23-1 conf – confirmation of tim23-1 mutant yeast growth inhibitors. shares compounds with tim23-1 inh. S. cerevisiae tim23-1 growth, BacTiter-Glo luminescence, 24 h. inhibition, % at 20 µM. 4,400 tested, 83% active;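 active = inhibition above about 39% in either of two replicate wells at 20 µM, limit read from the data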;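 note: temperature-sensitive tim23-1 mutant grown at 25 °C; 0% = DMSO wells with yeast and 100% = medium wells without yeast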
* = called active by the depositor; nt = no result given. This is a sample that favours compounds with a hit; in the whole collection about 4.2% have one here.

SMILES | tim10-1 inh | NLRP3 yeast inh | TIM10 inh | NALP1 yeast inh | PfHsp90 yeast 2 | tim23-1 inh | tim10-1 confirm | tim23-1 conf | others
CC1NC(=S)N(C2CCCCC2)C1=O (stereo not given) | 6 | 11 | 6 | -12 | -49 | 16 | nt | nt
Cc1ccc(C(=O)Oc2oc(-c3ccco3)nc2C=Nc2ccc(Cl)cc2)cc1 | 50* | 27 | 37 | 22 | 13 | 50* | 35* | 66*
O=C(Nc1ccc(N2CCN(C(=O)c3cccs3)CC2)cc1)c1ccc([N+](=O)[O-])o1 | 72* | 15 | 72* | -5 | -7 | 71* | 74* | 85* | TIM10 conf=77*
CCOc1ccc(Br)cc1C1=NN(C(C)=O)C(c2ccc([N+](=O)[O-])s2)O1 (stereo not given) | 64* | 16 | 45* | 8 | 108* | 83* | 71* | 65* | TIM10 conf=55*
CCCCN(C(=O)c1c(-c2ccccc2)noc1C)c1c(N)n(CCC)c(=O)[nH]c1=O | -5 | 15 | 4 | nt | -22 | -12 | nt | nt
Cc1ccc(NC(=O)c2cccc(OC(F)F)c2)c(OC(F)F)c1 | 32 | 30 | 16 | 37 | 0 | 30 | nt | nt
O=C(NCc1ccccc1Cl)c1cc2ccccc2oc1=O | 14 | 15 | 0 | 14 | -2 | 20 | nt | nt
Cn1ncc2c(O/N=C(\N)c3ccc(C(F)(F)F)cc3)ncnc21 | 52* | 15 | 74* | nt | -3 | 79* | 25 | 52* | TIM10 conf=85*
O=C(NC(=S)NCc1ccccc1)c1ccccc1F | 40* | -4 | 22 | 12 | -12 | 51* | 27* | 25
O=C1Nc2ccccc2/C1=N\N=C\C1=C(N2CCOCC2)C(=C\c2ccccc2)/CC1 | 61* | -6 | 47* | 10 | 6 | 58* | 52* | 51* | TIM10 conf=36*
Cc1ccc(C(=O)N2CCN(c3cccc(C)c3C)CC2)o1 | 22 | 19 | 8 | 1 | -43 | 26 | nt | nt
Cc1cc(NC(=S)Nc2ccc(C)c(Cl)c2)n[nH]1 | 46* | 23 | 29 | 9 | 27 | 51* | 27 | 39*
COc1ccc(-c2csc(NC(=O)c3ccc(S(=O)(=O)N4CCc5ccccc5C4)cc3)n2)c(OC)c1 | 16 | 8 | 15 | 9 | -21 | 12 | nt | nt
CC1=C(SCc2ccccc2)C(=O)c2ccccc2C1=O | nt | nt | nt | nt | 0 | nt | nt | nt
O=C(/C=C/c1ccc(F)cc1)c1ccccc1Br | 47* | 15 | 44* | 55* | 59 | 62* | 64* | 58* | TIM10 conf=64*
Oc1ccccc1N=Cc1c(O)ccc2ccccc12 | 42* | 28 | 38 | 18 | -16 | 66* | 30 | 79*
Brc1cc2c(cc1-c1nc3ccccc3s1)OCO2 | 8 | 20 | 6 | 19 | 6 | 8 | nt | nt
COCCNC(=O)/C(C#N)=C/c1ccc(-c2ccc(OC)cc2[N+](=O)[O-])o1 | -13 | -9 | -6 | 2 | 9 | -8 | nt | nt
CN(C)c1ccc(/C=N/n2c(-c3cccnc3)n[nH]c2=S)cc1 | 13 | 7 | 8 | 3 | -12 | 7 | nt | nt
CC(=NNC(=S)N1CCCCC1)c1cccc(C)n1 | nt | nt | nt | nt | 0 | nt | nt | nt
Cc1ccc(C(=O)COC(=O)c2cccs2)cc1 | 17 | 25 | -9 | -87 | 71 | 5 | nt | nt
CCNC(=O)NC(=O)CSc1ccc(S(=O)(=O)N2CCOCC2)cn1 | 5 | 4 | 1 | nt | 1 | 9 | nt | nt
Cc1ccc(NC(=O)O/N=C/c2ccc(N(C)C)cc2)cc1 | 5 | 20 | 16 | -35 | 6 | 10 | nt | nt
COc1ccc(/C(N)=N/OC(=O)c2ccc3c(c2)OCO3)cc1OC | 69* | 10 | 47* | -4 | 7 | 59* | 75* | 56* | TIM10 conf=46*
O=C(Nc1ccccc1Cl)c1ccc([N+](=O)[O-])o1 | 50* | 24 | 48* | 12 | -8 | 67* | 56* | 68* | TIM10 conf=57*
SMILES | tim10-1 inh | NLRP3 yeast inh | TIM10 inh | NALP1 yeast inh | PfHsp90 yeast 2 | tim23-1 inh | tim10-1 confirm | tim23-1 conf | others
CC(C)CN(C(=O)COC(=O)Cc1cccc2ccccc12)c1c(N)n(Cc2ccccc2)c(=O)[nH]c1=O | -15 | 18 | 5 | nt | -7 | -13 | nt | nt
O=S(=O)(Nc1ccc(N2CCCCC2)cc1)c1cccs1 | 15 | -6 | 5 | 6 | 8 | 21 | nt | nt
O=C(c1ccccc1)C(CCC(CN1CCOCC1)C(=O)c1ccccc1)CN1CCOCC1 (stereo not given) | 54* | 41 | 60* | -3 | 12 | 53* | 48* | 47* | TIM10 conf=68*
Cc1cc(Nc2ccccc2)nc(NCc2ccccc2)n1 | 2 | 36 | 22 | 42 | 5 | 14 | nt | nt
O=c1[nH]c(Sc2ccc([N+](=O)[O-])cc2[N+](=O)[O-])nc2ccccc12 | 45* | 15 | 29 | nt | 37 | 68* | 38* | 53*
CNc1ccccc1C(C)(C)c1cn(-c2ccc([N+](=O)[O-])cc2)nn1 | -1 | 3 | 5 | 13 | 6 | 26 | nt | nt
O=C(NC(=S)Nc1cccc(Cl)c1Cl)C1CC1 | 43* | 21 | 41* | 18 | -7 | 51* | 16 | 32 | TIM10 conf=24
O=C(N/N=C1\CCCc2c1[nH]c1ccc(Cl)cc21)c1ccncc1 | -37 | 5 | -46 | nt | -18 | 15 | nt | nt
CCN(CC)c1ccc2c(Cl)c(Br)c(=O)oc2c1 | 60* | 6 | 72* | -6 | nt | 64* | 59* | 78* | TIM10 conf=68*
O=C(c1ccc(O)c(Cl)c1)N1CCN(S(=O)(=O)c2ccccc2)CC1 | 11 | 5 | 8 | 25 | 6 | 20 | nt | nt
C/C(=N\Nc1ccc([N+](=O)[O-])cc1)c1ccc(O)cc1 | 44* | -5 | 24 | -1 | -42 | 70* | 19 | 55*
NNC(=O)c1cccc(COc2ccc(Br)cc2)c1 | 39 | 30 | 26 | 36 | -21 | 46 | nt | nt
CCOC(=O)CSc1nc2sc(C)c(C)c2c(=O)[nH]1 | 29 | -6 | 25 | 17 | -43 | 25 | nt | nt
Cc1nc2ccccc2c(=O)n1/N=C/c1ccc([N+](=O)[O-])o1 | 53* | 4 | 50* | 6 | nt | 71* | 75* | 73* | TIM10 conf=68*
Cc1cccnc1NC(=O)c1ccc([N+](=O)[O-])o1 | 17 | -4 | 9 | 35 | 10 | 27 | nt | nt
